# Screening data: PubChem, several laboratories
# Cardiac RTF inh: cardiac RTF calcium desensitization. IANBD-labeled cardiac RTF, Ca2+ fluorescence. inhibition, % at 7.15 µM. actives 0.12% (n = 340,000);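 active = inhibition above the mean inhibition of all tested compounds plus 3 SD, cut at about 17% in these data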;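 note: assay run at fixed EC70 calcium of 1.6 mM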
# Keap1 Nrf2 FP: disrupts human Keap1 binding to Nrf2 peptide; Q14145; Keap1 Kelch-Nrf2 peptide fluorescence polarization, 1536-well; inhibition, % at 9.4 µM; actives 0.15% (n = 340,000); AID 504523; in the data active = inhibition above about 12%; inconclusive = no clear call, values can overlap the other calls; inactive = below about 7.3%;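 note: human Keap1 Kelch domain with fluorescein labeled Nrf2 9mer peptide probe; higher means more block of Keap1 binding to Nrf2 peptide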
# LANA-H2A inh: blocks KSHV LANA binding to histone H2A/H2B; Q9QR71; cell-free LANA-H2A/H2B peptide, fluorescence polarization; inhibition, % (no concentration beside the values); actives 0.6% (n = 320,000); in the data active = inhibition mostly above about 10%, no sharp cut-off; inactive = mostly below about 6.7%
# C-LANA FP: KSHV C-LANA DNA binding inhibition. MBP-C-LANA/FAM-LBS DNA binding, fluorescence polarization. inhibition, % at 9 µM. actives 0.078% (n = 340,000);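 active = highest replicate inhibition at or above 60% at 9 µM, even if other replicates fall short; inactive = all replicates below 60% inhibition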
# cardiac RTF act: increases calcium sensitivity of human cardiac regulated thin filaments | P19429+P45379 | IANBD-labeled TnC RTF fluorescence at EC20 calcium; 0% EC20 calcium, 100% full calcium | activation, % at 7.2 µM | actives 0.24% (n = 340,000);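 active = activation above the mean over all tested compounds plus 3 SD, cut at about 30% in these data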;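 note: rise in fluorescence read as greater calcium sensitivity of cardiac thin filaments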
# Hits are given with their value; 0 = inactive; ? = inconclusive; - = no result given; + = active, no number. An excerpt weighted towards active compounds, which were near 0.99% of everything screened.
SMILES,Cardiac RTF inh,Keap1 Nrf2 FP,LANA-H2A inh,C-LANA FP,cardiac RTF act
CN1C(=O)/C(=C\c2ccc(N3CCCCC3)o2)C(=O)NC1=S,0,0,0,0,55
Cc1sc(-n2c(C)cc(C=C3C(=O)NC(=O)NC3=O)c2C)c(C#N)c1C,-,-,17,-,-
CCCCCCCCCCOC(=O)CCN1CC1,0,0,-,0,0
O=C(C1CCCN(S(=O)(=O)c2cccc3nsnc23)C1)N1CCC2(CC1)OCCO2 (stereo unspecified),-,-,45,-,-
O=P(Nc1ccccc1)(Nc1ccccc1)Oc1cccc(Cl)c1,0,0,0,0,0
CCN(CC)c1ccc(/C=N/c2sc3c(c2C#N)C2CCN3CC2)c(O)c1,0,0,0,0,146
O=C1NC(=O)C(=Cc2cn(CCOc3ccc4c(c3)OCO4)c3ccccc23)C(=O)N1,0,0,0,0,159
COC(=O)C1=C(c2cc3ccccc3o2)C[C@@H]2CC[C@H]1N2C(=O)NC(C)C,0,0,0,0,0
CCN(CC)c1ccc(N=Cc2c(O)n(Cc3ccco3)c(=O)[nH]c2=O)cc1,0,0,0,0,79
C=CCN1C[C@@H](C)N(C(c2ccc(C(=O)N(CC)CC)cc2)c2cccc(OC)c2)C[C@@H]1C (stereo partly specified),0,0,0,0,0
CCCC/C(C)=C/[C@@H](NP(=O)(c1ccccc1)c1ccccc1)c1ccccc1,0,0,0,0,0
Cn1cc(C(=O)OCC(=O)Nc2ccccc2)c2ccccc21,0,0,90,0,0
COc1ccc(CC2C(=O)N(c3ccccc3)C(=O)N(c3ccccc3)C2=O)c(OC)c1,0,0,13,0,0
O=C1NC(=O)C(=Cc2ccc(Sc3ccccc3)o2)C(=O)N1,0,0,0,0,0
NNc1n[nH]c(=S)n1N,0,0,0,0,0
CC(C)CC12CN3CCN(CC(C3)C1O)C2 (stereo unspecified),0,0,0.7,0,0
CCN1C(=O)NC(=O)/C(=C\c2cn(CC(=O)N3CCCCC3C)c3ccccc23)C1=O (stereo unspecified),0,?,33,0,0
C[N+](C)(C)CCc1ccc(O)cc1,0,0,11,0,0
O=c1c2ccccc2nc(/C=C/c2ccc3c(c2)OCO3)n1-c1ccccc1,0,0,11,0,0
CCN(CC)N=O,0,0,0,0,0
COC(=O)c1c2[n+](cc3cc(OC)c(OC)cc13)CCc1cc(OC)c(OC)cc1-2,0,0,0,0,0
Cc1ccc(C)c(Cn2c(C(=O)O)c(C=O)c3ccccc32)c1,0,0,0,0,86
CN1CCN(c2ccc(/C=C3\C(=O)NC(=S)N(c4cccc(Br)c4)C3=O)o2)CC1,0,0,0,0,97
CN(C)N=O,0,0,49,0,0
Cc1cc(C(=O)OCC(=O)Nc2ccc(F)cc2)c(C)n1C1CC1,0,0,0,0,0
SMILES,Cardiac RTF inh,Keap1 Nrf2 FP,LANA-H2A inh,C-LANA FP,cardiac RTF act
CCOS(C)(=O)=O,0,0,0,0,0
O=c1[nH]c(=O)n(CCc2ccccc2)c(O)c1C=NC1CC1,-,0,0,0,-
CCN(CC)c1ccc(N=Cc2c(O)n(CCc3ccc(OC)c(OC)c3)c(=O)[nH]c2=O)cc1,0,0,0,0,0
O=C(O)C1C(C(=O)O)C2(Cl)C(Cl)=C(Cl)C1(Cl)C2(Cl)Cl (stereo unspecified),0,0,0,0,0
C=CCn1cc(C=C2C(=O)NC(=O)NC2=O)c2ccccc21,0,0,0,0,0
N#CC12CNCC1CN=N2 (stereo unspecified),0,0,18,0,0
COc1ccc(CC2C(=O)NC(=O)N(c3ccccc3)C2=O)c(OC)c1 (stereo unspecified),0,0,0,0,0
O=C(O)Cn1cc(C=C2C(=O)NC(=O)NC2=O)c2ccccc21,0,0,0,0,0
CN1C(=O)C(=Cc2cn(CC(=O)N3CCCC3)c3ccccc23)C(=O)N(C)C1=O,0,0,0,0,0
COc1ccc(/C=C2\C(=O)NC(=S)N(C)C2=O)cc1C,0,47,0,0,0
O=[N+]([O-])c1cnc[nH]1,0,0,0,0,0
CN1C(=O)/C(=C/c2ccc(N3CCCCCC3)o2)C(=O)NC1=S,0,0,0,0,86
C=CCN1C(=O)/C(=C\c2ccc(N3CCOCC3)o2)C(=O)NC1=S,0,0,0,0,49
CCN1C(=O)C(=Cc2ccc(N3CCOCC3)o2)C(=O)N(CC)C1=S,0,0,0,0,33
NC(=O)c1ccc(N=Cc2c(O)n(Cc3ccco3)c(=O)[nH]c2=O)cc1,0,0,0,0,0
O=C1NC(=O)N(c2ccc(Cl)cc2)C(=O)/C1=C\c1ccc(Sc2nc3ccccc3[nH]2)o1,0,0,0,0,0
Cc1cc(/C=C2\C(=O)NC(=O)N(c3ccc(Cl)cc3)C2=O)c(C)n1-c1sc2c(c1C#N)CCCC2,0,0,0,0,0
CC(C)(O)C(=O)Nc1ccc([N+](=O)[O-])c(C(F)(F)F)c1,0,0,20,0,0
C=CCCC1(CC(C)C)C(=O)NC(=S)NC1=O,0,0,-,0,0
NC1CCc2cc(O)c(O)cc2C1 (stereo unspecified),0,0,0,0,0
CS(=O)(=O)CCN1CC2CCCC(C2)C1,0,0,-,0,0
Cc1ccsc1/C=C1\C(=O)NC(=S)N(C)C1=O,0,0,0,0,0
O=C(C(Cc1ccccc1)NS(=O)(=O)c1cccc2nsnc12)N1CCC2(CC1)OCCO2 (stereo unspecified),0,0,0,0,0
C#C[C@]1(O)CC[C@H]2[C@@H]3CCC4=Cc5nc6nc7ccccc7n6cc5C[C@]4(C)[C@H]3CC[C@@]21C,0,0,0,0,38
Cc1cc(C(=O)OCC(=O)Nc2cccc(F)c2)c(C)n1C1CC1,0,0,+,0,0
SMILES,Cardiac RTF inh,Keap1 Nrf2 FP,LANA-H2A inh,C-LANA FP,cardiac RTF act
COC(=O)C1=C(c2cccc(C#N)c2)C[C@@H]2CC[C@H]1N2C(=O)NC1CCCCC1,0,0,0,0,0
CC(C)C[C@H]1C(=O)N2CCC[C@H]2[C@]2(O)O[C@](NC(=O)[C@@H]3C=C4c5cccc6[nH]cc(c56)C[C@H]4N(C)C3)(C(C)C)C(=O)N12,0,34,0,67,67
COc1ccc(CCn2c(O)c(C=Nc3ccc(F)cc3)c(=O)[nH]c2=O)cc1OC,-,-,15,-,-
O=C(Cn1cc(C=C2C(=O)NC(=O)NC2=O)c2ccccc21)NCC1CCCO1 (stereo unspecified),0,0,18,0,0
CCCC(=O)OCC[N+](C)(C)C,0,0,20,0,0
CCC(C)/C=C(C)/C=C/C1=CC2=C(Cl)C(=O)C(C)(OC(C)=O)C(=O)C2=CO1 (stereo unspecified),0,0,0,0,0
CC1(C)OC(c2ccccc2)=C/C(=C/C=C2C(=O)NC(=O)NC2=O)O1,0,0,0,0,110
O=C(CN1CCN(C(=O)COc2cccc(F)c2)CC1)Nc1ccc(Cl)c(C(F)(F)F)c1,0,0,0,0,0
